Here are results for 19 compounds from PubChem BioAssay (NCATS).

Results filed as inconclusive are left out. Unmarked numbers belong to inactive results. Active and inactive are the calls of the source. Calls come from the whole dose curve; as a rule, active = well fitted curve in the direction sought with a large enough effect; inconclusive = small, poorly fitted or top-dose-only effect, or another doubt; inactive = no such curve, though single readings can be large; an effect the other way counts as inactive or inconclusive.

The subject of one assay is MCC-13. In words: qHTS assay to identify novel small-molecules to repurpose for Merkel cell carcinoma treatment (AID 1296009). Note: nearly all actives have a fitted effect of over 60% in size. As to conditions: MCC and control cell lines, CellTiter-Glo viability, 72 h; series mostly up to 46 µM. A digest of the protocol: (§1)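 After compound transfer in DMSO, plates were kept 72 hr at 37 degree celsius. Luminescent ATP signal from CellTiter-Glo served as viability measure, normalized against DMSO and no-cell controls.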
A general note: Quantitative high-throughput screening tests each substance at several concentrations.

The next assay has as its system MKL-1. The assay is described as above. The settings on record: MCC and control cell lines, CellTiter-Glo viability, 72 h; series mostly up to 46 µM. A digest of the protocol: as §1
A general note: In ATP-based viability assays light output follows the ATP content of the culture.

For the next assay, the system named is MKL-2. The description is as above. The settings on record: MCC and control cell lines, CellTiter-Glo viability, 72 h; series mostly up to 46 µM. The essentials: as §1
The next assay has as its system WaGa. Described as above. The settings on record: MCC and control cell lines, CellTiter-Glo viability, 72 h; series mostly up to 46 µM. A digest of the protocol:
as §1

The next assay deals with MCC-26. The assay is described as above. The settings on record: MCC and control cell lines, CellTiter-Glo viability, 72 h; series mostly up to 46 µM. The essentials:
as §1

A further assay relates to UISO. Described as above. The settings on record: MCC and control cell lines, CellTiter-Glo viability, 72 h; series mostly up to 46 µM. The essentials:
as §1

The subject of another assay is C33A. As to the kind of experiment: Primary qHTS to identify gynecologic anti-cancer compounds using libraries of approved drugs and bioactive compounds (AID 1345084). Note: nearly all actives have a fitted effect of over 55% in size. As to conditions: Gynecologic cancer cell panel viability, ATPlite luminescence, 48 h; series mostly up to 57.5 µM. A digest of the protocol:
(§2)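 Luminescence from the ATPlite ATP-monitoring reagent indicates viable cell number; lower signal means cytotoxicity. Cells received compound 16 h after seeding and were exposed for 48 h across five concentrations.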

The test system of the next assay is CASKI. The description is as above. As to conditions: Gynecologic cancer cell panel viability, ATPlite luminescence, 48 h; series mostly up to 57.5 µM. The essentials: as §2
For another assay, the system named is Es-2. The assay is described as above. The settings on record: Gynecologic cancer cell panel viability, ATPlite luminescence, 48 h; series mostly up to 57.5 µM. The essentials: as §2
The next assay deals with Hek293T. Described as above. The settings on record: Gynecologic cancer cell panel viability, ATPlite luminescence, 48 h, control line for the selectivity index; series mostly up to 57.5 µM. A digest of the protocol: as §2
For a further assay, the system named is JEG-3. Described as above. The settings on record: Gynecologic cancer cell panel viability, ATPlite luminescence, 48 h; series mostly up to 57.5 µM. The essentials: as §2
For a further assay, the system named is OV90. Described as above. The settings on record: Gynecologic cancer cell panel viability, ATPlite luminescence, 48 h; series mostly up to 57.5 µM. The essentials:
as §2

Another assay has as its system HeLa. The assay is described as above. The settings on record: Gynecologic cancer cell panel viability, ATPlite luminescence, 48 h; series mostly up to 57.5 µM. The essentials:
as §2

A further assay concerns PA-1. The description is as above. The settings on record: Gynecologic cancer cell panel viability, ATPlite luminescence, 48 h; series mostly up to 57.5 µM. The essentials: as §2
The subject of a further assay is Tov-21-G. Described as above. As to conditions: Gynecologic cancer cell panel viability, ATPlite luminescence, 48 h; series mostly up to 57.5 µM. The essentials: as §2
Another assay deals with Tov112D. The description is as above. The settings on record: Gynecologic cancer cell panel viability, ATPlite luminescence, 48 h; series mostly up to 57.5 µM. A digest of the protocol: as §2
For a further assay, the system named is SKOV3. Described as above. The settings on record: Gynecologic cancer cell panel viability, ATPlite luminescence, 48 h; series mostly up to 57.5 µM. A digest of the protocol: as §2
The subject of a further assay is CAOV3. Described as above. The settings on record: Gynecologic cancer cell panel viability, ATPlite luminescence, 48 h; series mostly up to 57.5 µM. A digest of the protocol:
as §2
Potency is the fitted concentration of half-maximal effect.

In the case of `CNC(=O)[C@H](CC1=CN=C2C=CCC=C12)NC(=O)[C@@H](CC(=O)NO)CC(C)C`, the Potency result in the assay on MCC-13 is “inactive”. In addition, the Potency with MKL-1 is 0.296 µM (active); in the assay on MKL-2 it was 0.264 µM (active); with WaGa, 0.296 µM (active).

For the compound `C=CCc1cccc(C=NNC(=O)CN2CCN(Cc3ccccc3)CC2)c1O`, the Potency result in the assay on MCC-26 was “inactive”. Besides, the Potency was 9.35 µM (active) with MKL-1, 16.6 µM (active) with MKL-2 and 16.6 µM (active) with WaGa.

With `O=C(Nc1cccc(Cl)c1)Nc1ncc(CCNc2ncnc3ccsc23)s1`, the Potency result with MCC-26, with MKL-2 and with UISO was “inactive” throughout. Also, the Potency with MKL-1 was 0.296 µM (active).

For the compound `CC(=O)NCCC(=O)N[C@@H](CCC(N)=O)C(=O)N[C@@H](CO)C(=O)N[C@@H](CCC(N)=O)C(=O)N[C@@H](CCC(N)=O)C(=O)N[C@H](C(=O)N[C@@H](Cc1ccccc1)C(=O)N[C@]1(C)CCCCCCC=CCCC[C@@](C)(C(=O)N[C@@H](CCC(N)=O)C(=O)N[C@@H](CC(N)=O)C(N)=O)NC(=O)[C@H](CC(C)C)NC(=O)[C@H](CC(C)C)NC(=O)[C@@H](CCCNC(=N)N)NC(=O)[C@H](Cc2c[nH]c3ccccc23)NC(=O)[C@H](CC(C)C)NC(=O)[C@H](CC(N)=O)NC1=O)[C@H](C)O`, the Potency entry with MCC-13, with MKL-1, with UISO and in the assay on WaGa was “inactive” in each case.

Regarding `Cn1cnc(-c2cc3nccc(Oc4ccc(NC(=S)NC(=O)Cc5ccccc5)cc4F)c3s2)c1`, the Potency entry in the assay with MCC-13, in the assay on MKL-1, with MKL-2, with WaGa, in the assay on C33A and with CASKI was “inactive” in each case. Moreover, the Potency entry in the assay with Es-2, in the assay with Hek293T, in the assay on JEG-3 and in the assay on OV90 was “inactive” each time. Besides, in the assay with UISO, the Potency is 18.7 µM (active).

On to `CN1c2ccccc2C(=O)N2CCc3c([nH]c4ccccc34)C21` (stereo not given), for which the Potency result in the assay on MCC-13, with MKL-1, with MKL-2, in the assay with UISO and in the assay on WaGa was “inactive” throughout. Besides, the Potency in the assay with CASKI is 7.08 µM (active); in the assay with Es-2, 14.1 µM (active); with HeLa, 7.94 µM (active); with JEG-3, 3.98 µM (active); in the assay on PA-1 it was 7080 nM (active); in the assay on Tov-21-G, 8.91 µM (active). Moreover, the Potency with Tov112D was 3.55 µM (active).

Turning to `O=C(O)c1ccc(O)c2ncc(N3CCOCC3)cc12`, the Potency entry with MCC-13 was “inactive”. Besides, the values for the Potency in the assay with MKL-1, in the assay on MKL-2 and in the assay on WaGa were 16.6 µM (active), 14.8 µM (active) and 23.5 µM (active), respectively.

Take `CSc1cccc(Nc2ncc3cc(-c4c(Cl)cccc4Cl)c(=O)n(C)c3n2)c1`: the Potency entry in the assay with MCC-13, in the assay on MKL-1, in the assay on MKL-2 and in the assay on WaGa was “inactive” each time.

Consider `CC[C@H](CC#N)OC(=O)N[C@@H](C)c1cccc(NC(=O)Nc2ccc(-c3cnco3)c(OC)c2)c1`, for which the Potency in the assay with MCC-13 was 4.18 µM (active); with Es-2 it was 1.78 µM (active); in the assay on Hek293T, 1.78 µM (active); with PA-1, 355 nM (active); with SKOV3, 6.31 µM (active); in the assay on Tov-21-G it was 1.26 µM (active). The Potency result in the assay with JEG-3 is “inactive”.

On to `CN[C@@H]1CN(c2ccc3c(=O)c(C(=O)O)cn(-c4nccs4)c3n2)C[C@@H]1OC`, for which the Potency result with MCC-26 was “inactive”. In addition, the Potency in the assay on MKL-1 is 1.82 µM (active); in the assay on MKL-2, 3.23 µM (active); with WaGa, 1.15 µM (active).

Take `CCNC(=O)c1noc(-c2cc(C(C)C)c(O)cc2O)c1-c1ccc(CN2CCOCC2)cc1`: the Potency in the assay with MCC-13 was 0.209 µM (active); with UISO, 0.166 µM (active); in the assay on OV90, 3.98 µM (active); with PA-1 it was 251 nM (active). Further, the Potency entry in the assay with MKL-2, in the assay with CAOV3 and with JEG-3 was “inactive” throughout.

As to `CC(C)Oc1cc(Nc2nc(N[C@@H](C)c3ccc(F)cn3)ncc2Cl)[nH]n1`, the Potency with MCC-26 is 14.8 µM (active). Further, the Potency entry in the assay on MKL-1 and in the assay with MKL-2 was “inactive” throughout.

As for `CC1(C)CC(=O)c2c(C(F)(F)F)nn(-c3ccc(C(N)=O)c(NC4CCC(O)CC4)c3)c2C1` (stereo not given), the Potency with UISO is 0.166 µM (active); in the assay on OV90, 0.316 µM (active); in the assay with PA-1, 447 nM (active); with SKOV3 it was 0.398 µM (active); in the assay on Tov-21-G it was 0.355 µM (active). Further, the Potency result in the assay with HeLa was “inactive”.

Turning to `COc1cc2nccc(Oc3ccc(NC(=O)Nc4cc(C)on4)c(Cl)c3)c2cc1OC`, the Potency in the assay with WaGa was 23.5 µM (active). The Potency result with Hek293T and in the assay on JEG-3 was “inactive” in each case.

On to `C[C@H]1[C@H](O)O[C@@H]2O[C@@]3(C)CC[C@@H]4[C@H](C)CC[C@@H]1[C@@]24OO3`, for which the Potency in the assay on MKL-1 is 16.6 µM (active); in the assay with MKL-2 it was 10.5 µM (active); in the assay with UISO, 2.96 µM (active); in the assay with WaGa, 9.35 µM (active).

In the case of `Cc1csc(-c2nnc(Nc3ccc(Oc4ncccc4-c4ccnc(N)n4)cc3)c3ccccc23)c1`, the Potency entry in the assay with UISO, with C33A, in the assay with CASKI, in the assay with HeLa, with Hek293T and with JEG-3 was “inactive” throughout. Moreover, the Potency entry with OV90, in the assay on PA-1 and in the assay on Tov-21-G was “inactive” in each case. In the assay with WaGa, the Potency was 0.0118 µM (active).

On to `COc1cc2c(cc1Cc1cccc(Cl)c1F)c(=O)c(C(=O)O)cn2[C@H](CO)C(C)C`, for which the Potency entry in the assay on MCC-26 is “inactive”. For the same compound, the Potency in the assay on MKL-2 was 18.7 µM (active).

As to `Nc1nc(Cl)nc2c1ncn2[C@@H]1O[C@H](CO)[C@@H](O)[C@H]1F`, the Potency in the assay with MCC-26 was 0.59 µM (active); in the assay on MKL-1 it was 0.0132 µM (active). In the assay on WaGa, the Potency result is “inactive”.

With `O=S(=O)(NCCNCC=Cc1ccc(Br)cc1)c1cccc2cnccc12`, in the assay with MCC-26, the Potency result is “inactive”. Besides, the Potency with MKL-1 is 20.9 µM (active); in the assay with MKL-2 it was 5.26 µM (active); in the assay with WaGa it was 14.8 µM (active).
